What was measured:
Experiment in all cases: PBM binding z-score (relative to random genomic background probes); higher = stronger binding; sequences stand for … in GC…GCGATTGACAGCGTAGAATGAAGG
[1] = tested on: RARb homodimer (NR concentration 270 nM)
Summary of the method: (§1)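 For binding z-scores, the reference was random background probes on custom Agilent 4×180K protein-binding microarrays. These arrays were incubated 1 h with ligand-free nuclear receptor dimers in PBS pH 7.4, 2% milk, 0.02% Triton X-100, 1 mM DTT, 0.2 mg/mL BSA and 0.4 mg/ml salmon testes DNA. Fluorescence was scanned after antibody detection of each partner (one per run) and regression-normalized.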

[2] = tested on: RARg:RXRa (NR concentration 270 nM, RXRa partner concentration 90 nM)
Summary of the method: as §1

[3] = tested on: RARg homodimer (NR concentration 270 nM)
Summary of the method: as §1

[4] = tested on: RXRa DBDmut IVT, anti-RXR (DBD mutation: RXRa K156A/R161A, NR concentration 90 nM)
Summary of the method: as §1

[5] = tested on: RXRa homodimer (NR concentration 180 nM)
Summary of the method: as §1

[6] = tested on: THRa:RXRa (NR concentration 90 nM, RXRa partner concentration 90 nM)
Summary of the method: as §1

[7] = tested on: THRa homodimer (NR concentration 90 nM)
Summary of the method: as §1

[8] = tested on: VDR homodimer (NR concentration 270 nM)
Summary of the method: as §1

Sequence	PBM binding z-score [1]	PBM binding z-score [2]	PBM binding z-score [3]	PBM binding z-score [4]	PBM binding z-score [5]	PBM binding z-score [6]	PBM binding z-score [7]	PBM binding z-score [8]
GTACCAAGGTGAATAGGTAGTTGATGAGTAGGCG	0.555	0.67	0.626	-0.423	0.629	1.14	0.657	0.0253
TCTAGTTGGTCACAGAGGTCACACACGACGGGTA	4.61	5.8	5.57	1.63	6.43	3.97	2.54	4.18
CCTAGCCGGCCAGGGTCACTCAAGCATTTCGCTT	2.68	3.09	2.37	0.0811	3.47	2.91	1.08	1.38
CGAACTGGGTCATCCAGGACAGTGAATACATTGA	2.71	3.55	3.7	1.35	2.99	3.48	1.25	1.8
TCTTGAAGATCAACAGGAGGTTAAGAAAGATCGA	0.572	1.45	0.367	0.56	1.25	0.975	-0.383	-0.404
ACTATTAGTTGACCTAGGGCAACCGATACGACGC	3.05	2.88	2.36	0.89	2.55	2.96	1.6	0.946
GCTAGCAGGCAATTTGGGTCACTCAATGACGGGC	1.55	0.628	0.847	-0.416	0.683	2.76	0.687	-0.322
ATCTCTAGGTAAGACTCAGTTCAGTCAAGAACGC	0.982	0.387	0.453	0.696	0.195	1.18	0.902	1.48
TAGCCTAGGTCATGCGGTCCAGTATAGTGTCGGC	3.08	3.75	4.51	1.05	2.94	3	1.32	1.54
CCAGACAGGTGAAAGATAACTCAGTCTGGTACGC	0.244	0.614	0.6	0.193	0.775	0.125	-0.296	0.339
TCTATTATTTGATTAGGGCAACCGAAACAGCGGA	0.742	0.671	0.596	1.27	0.751	0.898	1.07	1.47
TCTATTTGGTCAAAGGTCACACACTCGAAATGCG	5.34	7.07	6.16	2.49	7.9	4.24	2.77	2.96
CGAACTAGGTCAGTACAGGACAGTGAAGGATGAT	2.51	2.64	3.79	0.399	1.3	3.38	0.28	0.105
CCGACTGGGGAAGAAAGGTTACCATACCATCCGG	1.97	0.982	0.848	-0.897	1.49	1.09	-0.21	-0.0513
ATCGAAAGGTCGACGAGGTGAGGATACACCGTTT	3.11	4.27	4.37	1.15	4.45	4.09	2.24	1.2
ATCTCTAGGTAAAGATAGTTCAATGAATGCAAAT	1.4	1.08	1.05	0.373	0.737	1.05	-0.0901	1.15
TCTGCTAGGTCCACGATGGTCAGCTAATCTGCTA	-0.207	-0.213	-0.0544	0.651	-0.333	-0.32	-0.873	-0.326
TCTAGGAGGCCAGAGGGTCACTCAAGAGGTACGG	3.01	3.09	2.32	0.451	2.66	1.7	0.0241	0.313
GATACAGGGTCAGCTAGAGGCCATAGTATGGAAA	3.52	6.77	4.83	1.57	3.96	3.29	0.486	1.33

Sequence	PBM binding z-score [1]	PBM binding z-score [2]	PBM binding z-score [3]	PBM binding z-score [4]	PBM binding z-score [5]	PBM binding z-score [6]	PBM binding z-score [7]	PBM binding z-score [8]
CGTTACGGGTCACTGACAGGTTATAGCATTTGGA	3.43	5.78	4.8	1.74	5.12	3	0.0977	0.672
CCGACTGGTGCAAGGTTACCATAACGCACAGCCA	0.979	0.462	0.421	0.0825	0.899	1.08	0.473	0.112
GGAACGAGGGCATTCCAGTTGATAGCATGGCGAT	0.706	1.1	1.38	3.25	0.797	3.1	-0.0583	2.61
ACTAGCAGACCAAGTTTGGGTCACTCAAACAAAG	1.57	0.911	0.702	-0.0274	0.79	1.98	0.78	0.00842
CCGAGTCGGTTATGGGGCATTCAGGCAACGGTGA	0.462	-0.0743	-0.117	-0.648	-0.27	0.224	-0.00692	0.0226
AGTCAAAGTTCGGGACGAGGTAACGTAAAGCACG	0.989	2.06	1.49	0.847	1.07	2.89	1.13	0.532
ATCTCTAGGTAAGACTCAGTGCAGTGAAGAACGC	0.192	0.0414	0.117	-0.00244	0.00631	0.285	0.26	0.24
CCGATTGGGGCATAAGGTTACCATAAGCCAGCCC	1.76	1.79	1.12	0.0114	1.14	2.16	1.14	-0.374
TAGCCTAGGTCATTGGGCCAGGATAGTACGCATC	2.8	3.79	4.56	1.25	2.67	2.74	0.55	0.858
CCGACTGGGGCAGAAATGTTACCATACCATCCGG	-0.118	0.0842	0.109	-0.424	0.066	-0.666	-0.0908	-0.0383
ATTAGCAGGCCAAGTTTGGGTCACTCAAACAAAG	2.04	2.39	1.91	0.00898	0.882	2.69	0.986	0.34
CAAACTAGGTCACAGAGGTCAAAGTCCGTGCGTA	5.8	7.58	7.69	3.5	8.16	4.79	3.15	7.24
CCGACTTGGGCATAAGGTTACCATAAGCCAGCCC	0.962	0.45	0.236	-0.0632	0.906	1.84	1.27	-0.535
GATACAGGGTCAGCTAGCGGCCAGAGTATGGAAA	2.95	6.02	4.62	1.31	4.36	2.56	-0.0331	0.352
CGTAGTTGGTCAGGAGGTCACACACCGGATATGA	4.25	5.01	4.39	0.895	4.57	3.46	2.18	3.08
AGTCAACGTTCATCTAGGTAACGTAAGATATGCT	-0.148	0.363	0.744	-0.0413	0.0603	0.649	-0.132	-0.282
AGTCAAAGTTCAGGAGGAGGTAACGTAAAGCACG	3.59	5.4	4.92	3.04	3.26	2.88	0.548	2.16
ACTTCCGGGTCAACGAGGTTATAGCACGCGTATA	3.44	5.17	4.74	2.62	5.76	4.34	2.68	4.34
TAACCAAGGTGAGCTGAGGTCGTTGATCCAACTC	1.63	1.33	0.926	-0.0437	1.58	4.65	1.86	1.81

Sequence	PBM binding z-score [1]	PBM binding z-score [2]	PBM binding z-score [3]	PBM binding z-score [4]	PBM binding z-score [5]	PBM binding z-score [6]	PBM binding z-score [7]	PBM binding z-score [8]
CAAACTAGGTCAAGGTCAATGTCGGTTTGTGCCA	5.09	5.85	6.81	2.94	5.18	4.41	3.82	4.11
TCTGCTAGGTCAGTTGGTCATCTAACGAGCTGCC	2.81	2.87	3.99	0.589	1.25	1.63	0.119	-0.506
ATAATGAGGTTATACGTAGATCAGGGAAGAAAGT	1.21	2.19	1.72	2.1	2.56	2.46	0.968	1.16
CGTCCAAGGACAAAGGTCAGTGAAGAGATGACGG	4.61	5.3	4.95	1.31	4.03	4	1.15	0.88
CCTACTGGGCCACGGTCATTGATCAGTCAAAGCA	1.5	0.43	0.896	-1.25	-0.391	0.204	-0.144	-0.135
CAAACTAGGTCAAGAGGTCGAAGTCCGCTTCCCG	4.4	6.21	5.88	1.72	5.59	3.34	1.01	2.2
AGAATGAGGTTACCAAAGACCAGGGAAACGCTTG	0.685	2.01	1.51	1.02	2.79	2.87	0.659	0.4
TCTAGTTGGTCACGGAGGTTACACACGACGGGTA	2.39	2.29	2.43	0.609	2.16	1.71	0.725	0.629
TTACCATGGTGAAGGTCGTTGATCCCTCTGTAGA	0.835	0.184	-0.00813	-0.163	1.07	0.611	-0.36	0.502
ACAGACAGGTGAGTGAAGGTATCTCAGCTGGACG	-0.269	-0.0868	0.333	-0.121	0.228	-0.00206	-0.781	-0.981
CGAACTAAGTCAGAACAGGACAGTGAAGGATGAT	0.68	0.103	0.431	0.106	0.167	1.14	-0.281	-0.107
TAGCCTAGGTCATGGGCCAGCATACCACGCGAAC	2.95	4.29	4.36	-0.00159	3.28	3.04	0.897	0.227
TGTCAAAGTTCAAAGGTAACGTTAGTATCCACAC	4.11	6.39	6.13	4.32	7.81	3.18	-0.0671	3.97
TCATATAGGGAAAGGTGAAAGTCGAACGATATGA	1.48	1.49	1.17	0.835	2.02	1.01	-0.407	-0.12
TAGCCTACGTCATGCGGGCCAGTATAGTGTCGGC	-0.71	-0.452	-0.536	-0.98	-0.341	-1.7	-0.856	-1.16
CCTGCTAGGTCAATGGTCTGCTAAAGCAGCTCGC	2.64	3.31	3.96	1.75	1.63	2.31	0.724	-0.14
GAGACTGGGGCATCAGCAGGTTACCATAACTTAA	1.46	0.941	0.703	0.142	0.509	1.3	0.361	-0.0346
CCTGCTAGGTCAATGGGCAGCTAAAGCAGCTCGC	2.4	3.12	4.03	0.674	1.35	1.99	0.0215	-0.152
GCTTACGGGTCAAAGGTTATACCATGAATAGAAT	3.74	6.93	4.71	2.59	9.41	4.17	0.206	1.77

— the supplement of paper PMC6555819
